High-throughput results: PubChem BioAssay, National Center for Advancing Translational Sciences (NCATS)
Rows were chosen to be rich in hits. Some 6.2% of all compounds tested hit in one or more screens of this group.
ATXN viability = Viability Counterscreen for Primary qHTS for Inhibitors of ATXN expression | S2 cells (HEK-293 line with an ATXN2-luciferase reporter) viability, CellTiter-Fluor protease fluorescence, 24 h | Potency, µM (highest dose often 56.7 µM), usual class: cytotoxic | 0.49% of 400,000 active; note: nearly all actives have a fitted effect of over 40% in size
ATXN2 expr inh = Primary qHTS for Inhibitors of ATXN expression; HEK-293 ATXN2-luciferase reporter, luminescence, 24 h; Potency, µM (titrated, usually from 57 µM), without a hit: top-dose activity change, negative = inhibition, usual class: inhibitors; 0.72% of 360,000 active; AID 1745845, 2022; note: % is set by controls: 0 for no effect and ±100 for the full control effect; nearly all actives have a fitted effect of over 55% in size
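ATXN2-luciferase reporter cells (luciferase flanked by upstream and downstream ATXN2 gene portions) were treated 24 h at 37 °C with compounds at up to 57 uM. SteadyGlo luminescence gave expression; GF-AFC fluorescence gave viability.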
HT1080 IDH1KD tx = qHTS for induction of synthetic lethality in tumor cells producing 2HG: qHTS for the HT-1080-IDH1KD cell line; HT-1080 IDH1 knockdown viability, ATP luminescence, 48 h; Potency, µM (titrated, usually from 46.1 µM), without a hit: top-dose activity, negative = toxicity, most hits filed as cytotoxic; 2% of 360,000 active;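 note: 0% = DMSO wells and -100% = cell-free medium wells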
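Knockdown cells (IDH1KD HT-1080) received compounds 2 h after plating at 750 cells/well and were kept 48 h at 37 °C in 5% FBS RPMI. A CellTiter-Glo luminescence read gave % activity for curve fitting.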
HT1080-NT tox = qHTS for induction of synthetic lethality in tumor cells producing 2HG: qHTS for the HT-1080-NT fibrosarcoma cell line; HT-1080-NT fibrosarcoma viability, CellTiter-Glo ATP luminescence, 48 h; 1.6% of 360,000 active; Potency, µM (series often up to 46.1 µM), for the others: top-dose activity, negative = less viability, most hits filed as cytotoxic; AID 686970, 2013;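 note: NT is the 2HG producing partner of a matched IDH1 knockdown line; 0% = DMSO-treated cells and -100% = media-only wells without cells; nearly all actives have a fitted effect of over 55% in size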
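Compounds were tested in concentration-response format on HT-1080-NT cells for 48 hours at 37 degrees C. Cell viability came from CellTiter-Glo luminescence; curves were classified by r2, response magnitude and activity.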
KB-3-1 cytotox = qHTS assay for MDR1-selective chemotherapeutics: Primary screen using the parental adenocarcinoma cell KB-3-1; KB-3-1 viability, CellTiter-Glo ATP luminescence, 72 h; Potency, µM (titrated, usually from 46.1 µM), hits mostly cytotoxic; 1.4% of 400,000 active; note: % is set by controls: 0 for no effect and ±100 for the full control effect; nearly all actives have a fitted effect of over 60% in size
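Cytotoxicity in the drug-sensitive parental line KB-3-1 was scored as loss of CellTiter-Glo luminescence following 72 h incubation with compound. Values come from curve fitting of normalized concentration-response data.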
KB-V1 MDR tox = qHTS assay for MDR1-selective chemotherapeutics: Primary screen using the drug-selected MDR subline cells KB-V1; KB-V1 MDR cells viability, CellTiter-Glo, 72 h; Potency, µM (doses to about 46.1 µM), actives largely listed as cytotoxic; 3.4% of 400,000 active; note: % is set by controls: 0 for no effect and ±100 for the full control effect; nearly all actives have a fitted effect of over 60% in size
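qHTS viability screen in drug-selected KB-V1 MDR cells: 72 h compound treatment at 37 degrees C, ATP luminescence end point.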
An asterisk follows results filed as active; i = inactive; u = inconclusive; x = no result given; ! = repeats disagree. Calls come from the whole dose curve; as a rule, active = well fitted curve in the direction sought with a large enough effect; inconclusive = small, poorly fitted or top-dose-only effect, or another doubt; inactive = no such curve, though single readings can be large; an effect the other way counts as inactive or inconclusive. Potency is the fitted concentration of half-maximal effect.

SMILES	ATXN viability	ATXN2 expr inh	HT1080 IDH1KD tx	HT1080-NT tox	KB-3-1 cytotox	KB-V1 MDR tox
CCOC(=O)C1CCN(C(=O)Cn2c(-c3cccs3)cc3cc(Cl)ccc32)CC1	i	3.6%	x	x	i	i
COc1ccc(C(=O)N2CC(=O)Nc3ccc(C)cc3C2c2ccccc2)c(OC)c1 (centres undefined)	i	4.7%	x	x	i	i
CNC(=S)N/N=C/c1c(C)nn(-c2ccccc2)c1Cl	i	67.8%	8.91µM*	u	i	u
Cc1c(-c2ccccc2)nc2ccccc2c1C(=O)NCc1cccs1	i	-6.8%	-4.0%	-5.4%	i	11.6µM*
CCN(CC)C(C)C(=O)Nc1c2c(cc3c1CCC3)CCC2 (centres undefined)	i	-19.0%	1.2%	-0.2%	i	9.2µM*
O=C(NC1CCCC1)c1ccc(CSCc2ccccc2F)o1	i	39.2%	-11.6%	8.8%	i	14.6µM*
O=C1OC2(c3ccc(O)cc3Oc3cc(O)ccc32)c2ccccc21	u	0.2%	x	x	x	x
NC(=O)c1oc2ccccc2c1NC(=O)c1ccc([N+](=O)[O-])o1	u	u	2.06µM*	1.46µM*	3.66µM*	7.31µM*
Cc1nn(-c2ccccc2)c(C)c1C(=O)NCc1cccs1	i	8.9%	13.7%	6.9%	i	i
CCN1/C(=C/c2ccc3cc(C)ccc3[n+]2CC)Sc2cc(C)ccc21	x	u	23.1µM*	16.4µM*	u	i
O=C(Nc1ccc(N2CCOCC2)c(Cl)c1)c1ccc([N+](=O)[O-])o1	u	x	4.61µM*	6.51µM*	i	i
CCOc1ccc(C2C(C(=O)Nc3ccccc3C)=C(C)Nc3nnnn32)cc1 (centres undefined)	i	-7.5%	x	x	i	i
Cc1ccc(C(=O)c2cc([N+](=O)[O-])ccc2N2CCOCC2)c(C)c1	u	-4.7%	u	u	1.03µM*	0.581µM*
O=c1c2sc(-c3ccccc3)cc2nc2n1CCCCC2	i	60.6%	-3.5%	-0.2%	i	11.6µM*
CCCN(CCC)Cc1cc(=O)oc2cc(C)c(C)cc12	i	2.3%	-1.3%	11.7%	i	i
Cc1cc(C=C2C(=O)c3ccccc3C2=O)c(C)n1-c1ccc(Cl)cc1	i	60.0%	13.3%	8.6%	u	16.4µM*
O=C(O)c1ccc(N2CCCCCC2)c(N2C(=O)c3ccccc3C2=O)c1	i	-2.3%	15.5%	16.7%	i	i
Cn1nnnc1SCCNC(=O)C1CCC(=O)N(CCc2cccc(F)c2)C1 (centres undefined)	i	x	-1.3%	-7.8%	i	i
CC(C)Sc1nc(N2CCOCC2)c2c(c1C#N)CC(C)(C)SC2	i	3.6%	-2.6%	-2.3%	u	6.51µM*
CCCOc1ccc(C(=O)Nc2cccc(-c3nc4ccccc4[nH]3)c2)cc1	u	u	x	x	u	20.6µM*
COc1cc(C(=O)NC(=S)Nc2ccc([N+](=O)[O-])cc2)cc(OC)c1OC	i	-4.7%	-8.7%	-4.6%	i	i
Cc1nn(C)c(C)c1CCNC(=O)Nc1ccccc1C(F)(F)F	i	0.4%	x	x	i	i
COc1ccc(NC(=O)c2cc(Br)ccc2Cl)c(OC)c1	i	0.2%	-5.2%	1.8%	i	16.4µM*
CC(NS(=O)(=O)c1ccccc1[N+](=O)[O-])c1ccccn1 (centres undefined)	x	x	x	x	u	i
Cc1ccc2[nH]c3c(c2c1)CN(C(=O)CN1c2ccc(F)cc2CCC1C)CC3 (centres undefined)	i	u	u	u	u	u
SMILES	ATXN viability	ATXN2 expr inh	HT1080 IDH1KD tx	HT1080-NT tox	KB-3-1 cytotox	KB-V1 MDR tox
C#CC[N+]1(CC#Cc2ccccc2)CCCCC1	u	4.7%	0.9%	4.1%	i	i
O=C(NC1CCCCC1)c1cc([N+](=O)[O-])ccc1N1CCCCC1	i	-10.6%	-5.4%	-9.9%	i	9.2µM*
COc1ccccc1NC(=O)CSc1oc(-c2ccc(F)cc2)nc1S(=O)(=O)c1ccc(Br)cc1	i	12.6%	x	x	i	i
N#CSCC(=O)O	i	10.4%	x	x	x	x
Oc1ccc(N=Nc2ccc3c(c2)OCCO3)c(O)c1	u	u	u	-15.7%	i	i
Cc1nc(C)c(C(=O)N/N=C/c2cc(Br)ccc2O)s1	u	x	2.06µM*	u	i	i
O=[N+]([O-])c1ccc(-c2nc(C(Cl)Cl)c3ccccc3n2)cc1	u	3.98µM*	11.4%	-3.6%	13µM*	i
CCOC(=O)c1c(C)[nH]c(C(=O)OCC(=O)Nc2cc(C)ccc2OC)c1C	i	-2.3%	-0.2%	-1.9%	i	u
CC(=O)Cn1ncc(Br)c(Br)c1=O	u	u	7.31µM*	10.3µM*	u	u
Cc1ccc(-n2cnc3c(=O)[nH]cnc32)cc1	i	1.3%	10.9%	0.5%	u	9.2µM*
O=C(NCCN1C(=O)S/C(=C\c2ccccc2F)C1=O)C1=COCCO1	u	-4.5%	11.6µM*	u	u	9.2µM*
CC1(C(=O)Nc2ccc3c(c2)OCCO3)CCN1C(=O)Cc1ccc(-c2ccccc2)cc1 (centres undefined)	i	0.0%	u	u	u	18.4µM*
COc1cc(NC(C)=O)ccc1NC(=O)c1cc2ccccc2o1	i	x	6.6%	11.1%	i	i
Cc1nn(C)c(C)c1S(=O)(=O)N(CC(=O)NCCCN1CCC(C)CC1)c1ccc(C(C)C)cc1	i	-5.4%	-7.1%	-7.8%	i	i
Cc1sc2ncnc(NCc3cccnc3)c2c1C	i	-15.9%	-8.7%	-18.8%	i	i
Cc1cc(C)cc(OCC(O)Cn2nc(C)cc2C)c1 (centres undefined)	i	-6.1%	6.4%	13.4%	i	i
